# From PubChem BioAssay AID2283336 (EPA ToxCast)
# Records with an inconclusive call do not appear. Calls of active or inactive are those of the source. How the source made its calls: active means hit-call score of the fitted dose curve at least 0.9, where 1 is the maximum; inconclusive means response in the unintended direction; inactive means score below 0.9.
# Biological target: Kcnn1 (gene 54261) (UniProt P70606)
# Experiment: NVS_IC_rKCaCh: NovaScreen (NVS) Ion Channel Assay for Potassium Channel, Ca2+ Act., VI (KCaCh)
# Method in brief: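 Filter-based scintillation counting of radioligand bound to rat forebrain membrane preparations, measured 1 h after compound addition. Primary screen used 25 uM in duplicate, with concentration-response follow-up; signal decrease relative to DMSO marks activity.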
# Kcnn1 (gene 54261), sequence (P70606 whole entry, looked up): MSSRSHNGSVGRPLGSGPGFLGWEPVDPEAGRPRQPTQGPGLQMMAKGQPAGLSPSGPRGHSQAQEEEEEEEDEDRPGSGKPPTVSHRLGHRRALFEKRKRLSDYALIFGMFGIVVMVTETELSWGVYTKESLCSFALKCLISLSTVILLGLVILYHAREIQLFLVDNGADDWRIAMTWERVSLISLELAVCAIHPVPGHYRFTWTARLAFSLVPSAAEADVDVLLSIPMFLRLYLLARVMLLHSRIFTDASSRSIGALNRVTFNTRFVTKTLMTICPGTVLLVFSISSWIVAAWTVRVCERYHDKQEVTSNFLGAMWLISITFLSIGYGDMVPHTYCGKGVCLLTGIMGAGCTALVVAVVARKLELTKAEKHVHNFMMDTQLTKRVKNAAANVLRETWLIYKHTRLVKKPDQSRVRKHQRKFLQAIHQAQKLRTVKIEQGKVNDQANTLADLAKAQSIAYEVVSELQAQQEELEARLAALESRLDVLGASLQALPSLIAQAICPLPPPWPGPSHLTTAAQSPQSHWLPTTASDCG
smiles,measurement,value
CN(C)c1ccc(C(=C2C=CC(=[N+](C)C)C=C2)c2ccc(N(C)C)cc2)cc1,AC50,16.5 µM (active)
